PubChem BioAssay AID493152 (Sanford-Burnham Center for Chemical Genomics, 2011)
Some of the results follow. Calls of active or inactive are those of the source.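 Rule for the calls: active = inhibition reaching a set limit in any replicate at 20 µM, the limit being 80% of the first screen's; inactive = the rest.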

These compounds were tested against DNA dC->dU-editing enzyme APOBEC-3G (Homo sapiens) (UniProt Q9HC16) (assay: APOBEC3G deaminase inhibitor retest, confirmation, biochemical, fluorescence, single-stranded DNA substrate, single concentration (AID 493152)). Conditions: recombinant A3G ssDNA deaminase, UDG/FAM-TAMRA fluorescence; at 20 µM; stronger effect = higher value.
Sequence of DNA dC->dU-editing enzyme APOBEC-3G (Homo sapiens) (Q9HC16 whole entry, looked up): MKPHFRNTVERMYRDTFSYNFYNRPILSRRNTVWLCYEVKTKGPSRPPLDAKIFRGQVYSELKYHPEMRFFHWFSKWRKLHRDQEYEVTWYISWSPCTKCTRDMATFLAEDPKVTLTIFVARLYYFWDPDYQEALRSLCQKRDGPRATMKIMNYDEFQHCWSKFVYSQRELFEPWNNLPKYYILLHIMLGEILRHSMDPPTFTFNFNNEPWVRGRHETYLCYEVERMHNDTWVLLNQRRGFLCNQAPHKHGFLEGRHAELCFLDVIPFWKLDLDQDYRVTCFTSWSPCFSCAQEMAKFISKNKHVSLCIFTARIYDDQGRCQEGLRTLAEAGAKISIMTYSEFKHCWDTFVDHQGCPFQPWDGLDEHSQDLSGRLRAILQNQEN

How did the inhibition turn out when `CCOc1ccc(NC(=O)c2ccc(NC(=O)COC(=O)c3ccc(NC(=O)CC#N)cc3)cc2)cc1` was run?
The inhibition was 51.5% (active).

Which inhibition does the source give for `CC(=O)N1CC[n+]2c(-c3ccc([N+](=O)[O-])cc3)csc21` here?
Its inhibition is 50.5% (active).

How did the inhibition turn out when `O=C1C=CC(=O)N1c1ccc(N2CCCCC2)cc1` was run?
The inhibition was 91% (active).

For `Cc1ccc(C(=O)c2c(NC(=O)c3ccccc3)sc(C)c2C)cc1`, which inhibition is on record?
Its inhibition is 24.2% (active).

For `Cc1n[nH]c(=S)n1/N=C/c1ccc(Br)o1`, which inhibition is on record?
Its inhibition is 80.4% (active).

`Fc1ccccc1/C=N/n1c(-c2cccnc2)n[nH]c1=S` was tested. Which inhibition did it give?
The inhibition was 84.9% (active).

Which inhibition does the source give for `C=C(C)C(=O)Nc1cccc(C2=NOC3(C2)C[C@H](C(N)=O)N(C(=O)C(c2ccccc2)c2ccccc2)C3)c1` (some centres undefined) here?
The inhibition was 44.3% (active).

Which inhibition does the source give for `CCOc1cc(C(=S)N2CCOCC2)ccc1O` here?
The inhibition was 65.3% (active).

How did the inhibition turn out when `COc1ccccc1-n1c(-c2cc(-c3ccco3)[nH]n2)n[nH]c1=S` was run?
The inhibition was 50.2% (active).

`COc1cccc(C(=O)CC(=O)C(=O)Nc2ccc([N+](=O)[O-])cc2C)c1` was tested. Which inhibition did it give?
Its inhibition is 2.17% (inactive).

Which inhibition does the source give for `S=c1[nH]nc2c3c4c(sc3ncn12)CCCC4` here?
The inhibition was 80% (active).

`S=c1[nH]nc(Nc2ccccc2)s1` was tested. Which inhibition did it give?
The inhibition was 68.3% (active).

With `Fc1ccc(Nc2nnns2)cc1` as the compound, how does the inhibition read?
Its inhibition is 23.7% (active).

`Cc1cccc(-n2c(N)c(C(=O)N3CCN(C)CC3)sc2=S)c1` was tested. Which inhibition did it give?
The inhibition was 77.7% (active).

For `CC(C)(C)c1nnc(NC(=O)C2c3ccccc3Oc3ccccc32)s1`, which inhibition is on record?
The inhibition was 31.2% (active).

Which inhibition does the source give for `CC1=C/C(=N\OS(=O)(=O)c2ccccc2)C=CC1=O` here?
Its inhibition is 63.8% (active).

For `Nc1ccccc1SC(C[N+](=O)[O-])c1ccccc1` (centres undefined), which inhibition is on record?
The inhibition was 83.4% (active).

With `CCC(CC)c1nnc(NC(=O)C2CCN(C(=O)c3ccco3)CC2)s1` as the compound, how does the inhibition read?
The inhibition was 24.5% (active).

`Cc1cc(-c2n[nH]c(=S)n2/N=C/c2ccco2)n[nH]1` was tested. Which inhibition did it give?
Its inhibition is 58.5% (active).

With `Cc1ccnc(-n2sc3ccccc3c2=O)n1` as the compound, how does the inhibition read?
The inhibition was 55.1% (active).

Which inhibition does the source give for `CCc1c(C)[nH]c(=S)c(C#N)c1C` here?
Its inhibition is 89.2% (active).

`Cc1nc2scc(-c3cccs3)c2c(=O)n1N` was tested. Which inhibition did it give?
Its inhibition is 0.32% (inactive).

For `Cc1cc(-c2n[nH]c(=S)n2-c2ccc(C)c(C)c2)no1`, which inhibition is on record?
Its inhibition is 74.9% (active).

Which inhibition does the source give for `Cn1c2ccccc2c(=O)c2c(=O)n(Cc3ccco3)c(COc3ccccc3)nc21` here?
Its inhibition is 22% (inactive).
